Screening results deposited in PubChem by NMMLSC.
MEP2 TOR yeast – modulators of TOR pathway MEP2-GFP in S. cerevisiae. S. cerevisiae MEP2-GFP strain, flow cytometry GFP, 3 h; 100% = DMSO control level. GFP response vs DMSO, % at 10 µM. 330,000 compounds, 0.51% hits;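 active = GFP response versus DMSO above a set limit, roughly screen mean plus 3 SD, cut at about 180% in these data; inconclusive = fewer than 70 cells counted for a yeast strain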;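 note: median GFP fluorescence of the barcode-gated MEP2-GFP cells per well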
LAP4-GFP MLPCN – modulators of TOR pathway LAP4-GFP in S. cerevisiae. 320,000 compounds, 0.34% hits. GFP response vs DMSO, % at 10 µM. S. cerevisiae LAP4-GFP multiplex, flow cytometry GFP, 3 h; median GFP as percent of DMSO wells. AID 2023;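 active = GFP response vs DMSO above a set limit, about the screen mean plus 3 SD, cut at about 150% in these data; inconclusive = under 70 cell events counted for the yeast strain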
RPL19A-GFP yeast – modulators of TOR pathway RPL19A-GFP in S. cerevisiae; S. cerevisiae RPL19A-GFP strain, flow cytometry, 3 h; hits give low values; percent response vs DMSO, % at 10 µM; 330,000 compounds, 0.3% hits;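 active = percent response vs DMSO below 50%; inconclusive = fewer than 70 events counted for the yeast strain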;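 note: median channel GFP fluorescence of the barcoded RPL19A-GFP strain; lower means less RPL19A-GFP as with rapamycin TOR inhibition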
AGP1 TOR yeast – yeast TOR pathway AGP1-GFP modulation; S. cerevisiae AGP1-GFP multiplex flow cytometry, 3 h; GFP as percent of DMSO wells; GFP response vs DMSO, % at 10 µM; 320,000 compounds, 0.02% hits;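 active = GFP response relative to DMSO above a set limit, near screen average plus 3 SD, cut at about 150% in these data; inconclusive = fewer than 70 cells counted for the yeast strain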;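 note: median GFP channel fluorescence of the gated AGP1 strain per well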
CIT2-GFP yeast – modulators of TOR pathway CIT2-GFP in S. cerevisiae; S. cerevisiae CIT2-GFP strain, flow cytometry, 3 h; 100 means same as DMSO wells; GFP response vs DMSO, % at 10 µM; 320,000 compounds, 0.065% hits;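 active = GFP response relative to DMSO above a set limit, near the screen mean plus 3 SD, cut at about 150% in these data; inconclusive = Fewer than 70 cells measured for a yeast strain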;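 note: ratio of well median GFP fluorescence to mean of DMSO wells on the plate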
Of the large screens only hits and unclear results are named; the others gave an inactive call; ! = a repeat was not active; [ ] = dose if it differs, or a comment. This is a sample that favours compounds with a hit; in the whole collection about 0.89% have one here.

COc1cc2cc(Br)cc(Br)c2nc1C	none (no result: AGP1 TOR yeast)
Cc1[nH]nc2c1C(c1ccccc1F)NC2=O (stereo not given)	none
CCN(CC)c1ccc2c(Cl)c(Br)c(=O)oc2c1	MEP2 TOR yeast 894[may fluoresce violet], LAP4-GFP MLPCN 556[may fluoresce violet], CIT2-GFP yeast inconclusive
COc1ccc2[nH]cc(/C=C/c3cc[n+](C)cc3)c2c1	MEP2 TOR yeast 369[may fluoresce violet], AGP1 TOR yeast inconclusive, CIT2-GFP yeast inconclusive
Cc1ccc(N=c2oc3cc(O)ccc3cc2C(N)=O)cc1	MEP2 TOR yeast 614[may fluoresce violet], RPL19A-GFP yeast 49[may fluoresce violet], CIT2-GFP yeast inconclusive
O=C(CSc1nnc2ccccn12)NNC(=O)c1cccc(Cl)c1	none
Cc1ncc(CSc2ccc(Cl)cc2)c(CO)c1O	none
Cc1ccc(S(=O)(=O)CC#CCOC(=O)c2ccc([N+](=O)[O-])cc2)cc1	LAP4-GFP MLPCN 156
O=C(CN1CCS(=O)(=O)CC1)N/N=C/c1cccc(C(F)(F)F)c1	CIT2-GFP yeast 150
COc1ccc(CCNC(=O)CN(c2cc(C)cc(C)c2)S(=O)(=O)c2c(C)noc2C)cc1OC	RPL19A-GFP yeast 18[may fluoresce violet], AGP1 TOR yeast inconclusive, CIT2-GFP yeast inconclusive
Cc1cccc(C(=O)NCC(C)NC(=O)c2cccc(C)c2)c1 (stereo not given)	none
O=S(=O)(/N=C(/Nc1ccc(F)cc1F)c1ccc(Cl)cc1)c1ccccc1	MEP2 TOR yeast 175 (no result: AGP1 TOR yeast)
O=C(COC(=O)/C=C/c1ccccc1)NCc1ccc2c(c1)OCO2	none
CC1CN(c2snnc2C=C2C(=O)OC(C)(C)OC2=O)CC(C)O1 (stereo not given)	none
Cc1c(O)ccc(C(=O)CN2CCN(c3ccc(F)cc3)CC2)c1O	RPL19A-GFP yeast 38, AGP1 TOR yeast inconclusive
CCOC(=O)N1CCC(n2c(SCC(=O)N3CCC(C)CC3)nc3ccccc3c2=O)CC1	none
O=C(O)CCC(NC(=O)c1cncc(O)c1)C(=O)O (stereo not given)	none
COc1ccc(NS(=O)(=O)c2ccc(C)c(C(=O)NC3CCN(Cc4ccccc4)CC3)c2)cc1	none
CC(CCc1ccco1)NC(=O)c1cc2c(-c3ccccc3F)nn(C)c2s1 (stereo not given)	none
O=C1N(Cc2ccccc2)CCCC12CCCN(Cc1ccccc1)C2=O	MEP2 TOR yeast 273[may fluoresce violet], RPL19A-GFP yeast 34[may fluoresce violet], AGP1 TOR yeast inconclusive, CIT2-GFP yeast inconclusive
O=C(O)c1ccccc1OCCOc1ccccc1C(=O)O	none
O=C(N/C(=C\c1ccc(Br)cc1)c1nc2ccccc2[nH]1)c1ccco1	MEP2 TOR yeast 217[may fluoresce violet], RPL19A-GFP yeast 33[may fluoresce violet], AGP1 TOR yeast inconclusive, CIT2-GFP yeast inconclusive
Cc1oc(C(C)(C)C)cc1C(=O)N1CCN(c2ccc(C(F)(F)F)cn2)CC1	none
CC(=O)N[C@@H](CC(=O)N[C@H](CCC(=O)O)C(=O)O)C(=O)O	MEP2 TOR yeast 528[may fluoresce violet], RPL19A-GFP yeast 47[may fluoresce violet], CIT2-GFP yeast inconclusive
Cc1cc(C)nc(/N=C(\NC(=O)C(C)(C)C)Nc2ccc(F)cc2)n1	MEP2 TOR yeast 470[may fluoresce violet], RPL19A-GFP yeast 48[may fluoresce violet], AGP1 TOR yeast inconclusive, CIT2-GFP yeast inconclusive
COc1ccc(C2=NOC(C(=O)Nc3ccc4c(c3)OCO4)C2)cc1OC (stereo not given)	none
CC(=O)Cc1nsc(NC(=O)c2ccco2)n1	none
O=C(Nc1cc(F)ccc1F)C1CCCN1S(=O)(=O)c1cccc2nsnc12 (stereo not given)	none
COc1cccc(NC(=O)[C@@H]2CCCN2C(=O)[C@@H]2Cc3ccccc3CN2C(=O)OC(C)(C)C)c1	RPL19A-GFP yeast 19[may fluoresce violet], CIT2-GFP yeast inconclusive
CC(C)n1cnc2cc(NCc3ccccn3)ccc21	none
CN(C)CCCn1c(N)c(C#N)c2nc3ccccc3nc21	MEP2 TOR yeast 485[may fluoresce violet], RPL19A-GFP yeast 31[may fluoresce violet], AGP1 TOR yeast inconclusive, CIT2-GFP yeast inconclusive
CC(=O)C1=C(O)C(=O)N(CCC(=O)O)C1c1cccc(F)c1 (stereo not given)	MEP2 TOR yeast 200[may fluoresce violet], CIT2-GFP yeast inconclusive
COc1cc(CNc2cccc(F)c2)cc(Br)c1O	none
Cc1cc(C)n(C(=O)/C=C/c2cccs2)n1	MEP2 TOR yeast 211[may fluoresce violet], AGP1 TOR yeast inconclusive, CIT2-GFP yeast inconclusive
COc1cc(/C=C/C(=O)c2ccc([N+](=O)[O-])o2)ccc1O	LAP4-GFP MLPCN 232[may fluoresce violet], CIT2-GFP yeast inconclusive
COc1ccc(-c2csc(Nc3ncccc3C)n2)cc1	LAP4-GFP MLPCN 151 (no result: AGP1 TOR yeast)
CCOC(=O)C1=C(COC(=O)CNC(=O)c2ccc(C(C)(C)C)cc2)NC(=O)NC1C (stereo not given)	none
CCOc1cc(C)c(S(=O)(=O)N2CCCC2)cc1C	LAP4-GFP MLPCN 154
